Data from PubChem BioAssay (NCI).
Compounds without any hit were thinned out: in the full panel of roughly 83,000, 20% have a hit.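 Interpretation: 100, growth as untreated; towards 0, rising growth inhibition; 0, no net growth; 0 to -100, cell death. Compounds scoring below 10 were considered active.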 Active and inactive are the calls of the source.

Tests used:
Assay in all cases: NCI-60 one-dose screen, 48 h (100 = growth as untreated, 0 = no growth, -100 = all killed)
Details in all cases: 10 µM unless noted
NCI-H23 lung = system: NCI-H23 lung
NCI-H226 lung = system: NCI-H226 lung
NCI-H322M lung = system: NCI-H322M lung
HOP-62 NSCLC = system: HOP-62 NSCLC
NCI-H460 lung = system: NCI-H460 lung
HOP-92 NSCLC = system: HOP-92 NSCLC
NCI-H522 lung = system: NCI-H522 lung
A549/ATCC NSCLC = system: A549/ATCC NSCLC
786-0 renal = system: 786-0 renal
COLO 205 colon = system: COLO 205 colon
DU-145 prostate = system: DU-145 prostate
K-562 leukemia = system: K-562 leukemia
MALME-3M melanoma = system: MALME-3M melanoma
MDA-MB-231 breast = system: MDA-MB-231 breast
RXF 393 renal = system: RXF 393 renal
SF-268 CNS = system: SF-268 CNS
SF-295 CNS = system: SF-295 CNS
SF-539 CNS = system: SF-539 CNS
UACC-257 melanoma = system: UACC-257 melanoma
M14 melanoma = system: M14 melanoma

Measured: growth

NCCCNc1nc2ccccc2c2c(=O)c3cc(C(F)(F)F)ccc3sc12
inactive: NCI-H23 lung 49.6% | NCI-H226 lung 86.8% | NCI-H322M lung 56.8% | HOP-62 NSCLC 52.7% | HOP-92 NSCLC 32.6% | 786-0 renal 61.1% | MALME-3M melanoma 87.1% | RXF 393 renal 55.7% | SF-268 CNS 47.1% | SF-295 CNS 71.7% | UACC-257 melanoma 96.1%
active: NCI-H460 lung -69.7% | NCI-H522 lung -3.15% | A549/ATCC NSCLC -16.6% | COLO 205 colon -41.4% | DU-145 prostate -0.179% | K-562 leukemia -21.4% | MDA-MB-231 breast -35.2% | SF-539 CNS -20% | M14 melanoma -26.9%

CN1CCN(c2ccc(-c3cnc4c(-c5csc6ccccc56)cnn4c3)cc2)CC1
inactive: NCI-H23 lung 14.3% | NCI-H322M lung 10.2%
active: NCI-H226 lung -5.69% | HOP-62 NSCLC -35.2% | NCI-H460 lung -78.2% | HOP-92 NSCLC 0.36% | NCI-H522 lung -60.8% | A549/ATCC NSCLC -76.9% | 786-0 renal -68.5% | COLO 205 colon -80.9% | DU-145 prostate 9.16% | K-562 leukemia 3.45% | MALME-3M melanoma -70.1% | MDA-MB-231 breast -25.3% | RXF 393 renal -66.4% | SF-268 CNS -15.8% | SF-295 CNS -49.7% | SF-539 CNS -86.4% | UACC-257 melanoma -76.3% | M14 melanoma -71.8%

COc1ccc(C(=S)N2CCN(c3cccc(C)c3)CC2)cc1OC
inactive: NCI-H23 lung 65.2% | NCI-H226 lung 98.4% | NCI-H322M lung 99.7% | HOP-62 NSCLC 90.6% | NCI-H460 lung 51.8% | HOP-92 NSCLC 81% | NCI-H522 lung 22.8% | A549/ATCC NSCLC 59.4% | 786-0 renal 80.6% | COLO 205 colon 80.2% | DU-145 prostate 90.7% | K-562 leukemia 25.5% | MALME-3M melanoma 80% | MDA-MB-231 breast 77.3% | RXF 393 renal 67.8% | SF-268 CNS 84.7% | SF-295 CNS 57.4% | SF-539 CNS 82.2% | UACC-257 melanoma 77.7% | M14 melanoma 38.4%
